Hits are enriched below; roughly 3% of the tested compounds scored in any of these assays.
LDHA inh – qHTS assay for inhibitors of human lactate dehydrogenase; activity change, % (values are at about 110 or 230 µM); purified LDHA, NADH/diaphorase-resazurin fluorescence; active compounds read low; hit rate 0.15% among 480,000; in the data active = activity change below about -30%; inconclusive = mostly about -25% to -30%;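 also: plate controls were DMSO wells for no effect and wells without enzyme for full effect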
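Human LDH5 (2 nM) was incubated with 0.06 mM NADH and 0.2 mM pyruvate for 5 min at room temperature in Tris pH 7.4. Remaining NADH was coupled through diaphorase/resazurin, and resorufin fluorescence was read at 0 and 20 min.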
ALOX12 inh – Primary qHTS assay for inhibitors of human arachidonate 12S-lipoxygenase (ALOX12): Round 2; Polyunsaturated fatty acid lipoxygenase ALOX12 (Homo sapiens), P18054; purified 12hLO, xylenol orange hydroperoxide absorbance; Potency, µM (series often up to 108 µM), for the others: top-dose activity change, negative = inhibition, hits mostly inhibitors; hit rate 1.1% among 580,000; active = well fitted inhibition curve with a large enough effect; inconclusive = small, poorly fitted or top-dose-only effect, or another doubt; inactive = no such curve, though single readings can be large or run the other way; also: potency is read from the fitted curve at half-maximal effect; % is scaled to controls: 0 for no effect and ±100 for the full control effect
Target sequence (P18054 whole entry, looked up): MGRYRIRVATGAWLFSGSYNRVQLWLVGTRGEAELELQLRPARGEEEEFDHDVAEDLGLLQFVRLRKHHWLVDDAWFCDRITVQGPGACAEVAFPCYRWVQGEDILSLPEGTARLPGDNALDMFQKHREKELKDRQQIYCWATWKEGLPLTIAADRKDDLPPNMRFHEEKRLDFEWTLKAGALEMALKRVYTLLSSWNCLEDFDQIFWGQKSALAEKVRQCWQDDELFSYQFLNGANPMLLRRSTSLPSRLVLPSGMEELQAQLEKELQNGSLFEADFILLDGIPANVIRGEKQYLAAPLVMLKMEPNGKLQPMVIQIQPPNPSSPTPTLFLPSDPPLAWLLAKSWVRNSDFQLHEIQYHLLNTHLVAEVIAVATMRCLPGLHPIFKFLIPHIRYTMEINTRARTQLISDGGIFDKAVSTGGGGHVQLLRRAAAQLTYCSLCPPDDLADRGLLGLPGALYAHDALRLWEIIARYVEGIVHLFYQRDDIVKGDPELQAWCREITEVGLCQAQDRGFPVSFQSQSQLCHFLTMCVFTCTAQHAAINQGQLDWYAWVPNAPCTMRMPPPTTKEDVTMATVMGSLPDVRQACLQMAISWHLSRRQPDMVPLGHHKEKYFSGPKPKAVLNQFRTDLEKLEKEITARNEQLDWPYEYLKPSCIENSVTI
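Purified human 12hLO (150 nM final) in 25 mM Hepes, 0.01% Triton X-100, pH 7.0 was preincubated 15 min at room temperature with compound. Then 40 uM arachidonic acid was added, 30 min. Hydroperoxide was read by Fe-XO absorbance ratio 573/405 nm.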
ClpP mod – qHTS Assay for Activators of ClpP | Potency, µM (series often up to 57.5 µM), without a hit: at the top dose activity change, negative = active | hit rate 1.9% among 340,000 | ATP-dependent Clp protease proteolytic subunit (Bacillus subtilis (strain 168)), P80244 | purified B. subtilis ClpP, FRET peptide cleavage, 20 min; active = well fitted falling curve with a large enough effect; inconclusive = small, poorly fitted or top-dose-only effect; inactive = no such curve, though single readings can be large or run the other way; also: potency is read from the fitted curve at half-maximal effect; the source files actives as falling curves though it sought activators and does not explain the sign; nearly all actives have a fitted effect of over 65% in size
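Purified B. subtilis ClpP, 10 microg/mL final in Tris/HCl pH8 with KCl, BSA, glycerol and Tween-20, cleaved an Abz/nitrotyrosine-quenched decapeptide. Fluorescence (ex 320, em 430) was read at 0 and 20 min at room temperature. Delta was normalized to 5.8 microM ADEP and DMSO/no-enzyme controls.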
Chronic BCR inh – qHTS Assay to Find Inhibitors of Chronic Active B-Cell Receptor Signaling. Potency, µM (series often up to 46.1 µM), without a hit: top-dose activity change, negative = inhibition, most hits filed as inhibitors. ABC-DLBCL IkBa-CBG/CBR reporter, luminescence ratio, 4 h. hit rate 0.05% among 340,000; active = well fitted inhibition curve with a large enough effect in the signal ratio, with a control signal flat, not every such curve was filed as active; inconclusive = small, poorly fitted or top-dose-only effect, or effect the other way, or a change in a side signal; the % refers to the signal ratio;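 also: potency is read from the fitted curve at half-maximal effect; plate controls were basal doxycycline-induced cells for no effect and cells given 10 µM MG132 for full effect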
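TMD8 ABC-DLBCL cells carrying doxycycline-inducible green luciferase fused to IkappaBalpha plus unfused red luciferase were exposed to compounds (up to 46 uM) for 4 hrs at 37C. Activity came from the overlap-corrected green/red luminescence ratio.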
KCNH2 WT inh – qHTS for Inhibitors of KCHN2 3.1: Wildtype qHTS. U2OS, BacMam KCNH2, thallium flux FluxOr; active compounds read low. hit rate 0.37% among 340,000. activity change, % at 1.84 µM;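 active = maximum activity change below -70%; inconclusive = maximum activity change between -70% and -50%; inactive = maximum activity change above -50%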; also: % is scaled to controls: 0 for no effect and ±100 for the full control effect
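U2OS cells transduced with wild-type KCNH2 virus are loaded with FluxOr dye for 45 min, and thallium flux is measured in kinetic reads before and after stimulation buffer. Rate constants are normalized to DMSO controls.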
KCNH2 3.1 inh – qHTS for Inhibitors of KCHN2 3.1: Mutant qHTS. Potassium voltage-gated channel subfamily H member 2, brain isoform KCNH2 3.1 (human). U2OS KCNH2 3.1, thallium flux FluxOr; active compounds read low. activity change, % (tested at about 1.8 µM). hit rate 0.95% among 340,000. AID 720553, 2013;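 active = maximum activity change below -70%; inconclusive = maximum activity change from -70% to -50%; inactive = maximum activity change above -50%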;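 also: thallium influx rate constant from kinetic fluorescence after stimulation buffer; % is scaled to controls: 0 for no effect and ±100 for the full control effect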
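We transduce U2OS cells with the mutant 3.1 virus, culture them overnight, load FluxOr with Red40 quencher for 45 min, then add stimulation buffer and read kinetically for 2 min to derive a normalized rate constant.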
* hit, by the source's call; ? = inconclusive; · = not tested or not shown; ! = a repeat was not active; [ ] = remark or other dose.

SMILES | LDHA inh | ALOX12 inh | ClpP mod | Chronic BCR inh | KCNH2 WT inh | KCNH2 3.1 inh
NS(=O)(=O)c1ccc(Nc2c([N+](=O)[O-])cncc2[N+](=O)[O-])cc1 | -33* | 40% | · | 1% | -20 | -7
Cc1ccc(CN2CC(C(=O)NCCc3ccncc3)C3(CCOCC3)C2)s1 (stereo not given) | · | 138% | · | · | · | ·
C=CCn1c(Cc2csc(N)n2)nnc1SCC(=O)OCC | 0 | -11% | -2% | -2% | 0 | -95*
COC(=O)[C@@]1(C)[C@H]2C(=O)N(Cc3ccccc3)C(=O)[C@H]2[C@H]2CN=C(SCc3ccc(C)cc3)N21 | 2 | 40µM* | 1% | -1% | 2 | -18
COc1cccc(S(=O)(=O)N2CCCN(C)c3ccccc32)c1 | · | 22µM* | · | · | · | ·
COc1ccc(CN2C(=O)C(n3cccc3)c3ccccc32)cc1 (stereo not given) | · | -23% | · | · | · | ·
Cc1ccc(C)c2[nH]c(=O)c(C(c3nnnn3C3CCCC3)N3CCOCC3)cc12 (stereo not given) | -8 | -20% | 25µM* | -17% | 1 | 17
COc1ccc2[nH]c(C(=O)O)c(CCNC(C)=O)c2c1 | -5 | ? | 8.9µM* | ? | 6 | -14
CC(O)(c1ccc(F)c(F)c1)c1nc(-c2csc3ccccc23)cs1 (stereo not given) | -8 | 45µM* | -3% | · | · | ·
COc1ccc(/C=C(/CC(=O)O)c2nc3ccccc3s2)cc1 | 2 | 2.2µM* | · | · | · | ·
COC(=O)C1=C(C)N(Cc2ccccc2)C(=O)N[C@H]1c1ccc(Br)cc1 | 1 | 11% | 0% | 0% | -2 | -5
CC(=O)Nc1ccc(S(=O)(=O)N2CCN(c3nc(NC4CCCC4)c4ccccc4n3)CC2)cc1 | -4 | ? | 28µM* | -1% | -90* | -86*
CSC1=N/C(=C\c2ccc(C)o2)C(=O)S1 | 3 | 45µM* | -1% | ? | 0 | -2
CCN1C(=O)COC[C@@H]1[C@H](O)c1ccc(NC(=O)COC)cc1 | · | 56%[176 µM] | · | · | · | ·
O=C(O)c1ccc(NC(=S)NC(=O)C(c2ccccc2)c2ccccc2)cc1 | -12 | ? | 1% | -13% | 0 | 1
CC(=O)Nc1ccc(S(=O)(=O)NC(C(=O)O)C(C)C)cc1 (stereo not given) | -5 | 3% | -1% | · | -5 | -72*
CC(C)NC(=O)/C(C#N)=C/c1ccc(C(=O)O)cc1 | 2 | 22µM* | · | · | · | ·
Cc1cccn2c(=O)c3cc(C(=O)NCc4ccco4)c(=N)n(C(C)C)c3nc12 | -5 | -7% | 14µM* | 0% | -5 | -23
C=C(C)C1CC=C(C)/C(=N/NC(=O)c2ccc(NC(=O)CCC)cc2)C1 (stereo not given) | -18 | -10% | -4% | 1% | 4 | -87*
O=S(=O)(c1cc(O)ccc1O)c1cccc2c(S(=O)(=O)c3cc(O)ccc3O)cccc12 | -1 | 32µM* | 0% | -2% | 0 | -2
Cc1ccccc1NC(=O)Cn1c(C)nc2ccc(NC(=O)C3CC3)cc2c1=O | -5 | 2% | -13% | -7% | -14 | -2
CSc1ccccc1NC(=O)CN(C)C(=O)c1cc(S(=O)(=O)N2CCOCC2)ccc1Cl | 1 | ? | · | · | · | ·
CC1(C)CC(=O)c2cc(OCC(=O)NCc3cccnc3)ccc2O1 | 0 | 5% | 25µM* | -1% | -17 | 9
CCNC(=O)CSc1nc2cc(S(=O)(=O)Nc3ccc(OC)cc3)ccc2o1 | -7 | 7% | -1% | -19% | -1 | -6
O=C(/C=C/c1c(-c2ccccc2)[nH]c2ccccc12)C(F)(F)F | 1 | -10% | · | · | · | ·
SMILES | LDHA inh | ALOX12 inh | ClpP mod | Chronic BCR inh | KCNH2 WT inh | KCNH2 3.1 inh
CCC(=O)Nc1nnc(-c2ccccn2)o1 | 0 | -10% | ? | 1% | -8 | 6
COc1ccc(/C=C/c2nnc(NC(=O)COc3ccc(C)cc3)s2)cc1 | -6 | 9% | 16µM* | -10% | -2 | 6
Cc1ccc(Cc2sc(N)nc2C)cc1 | 5 | ? | · | · | · | ·
CCOc1ccc(-n2nc(C(=O)NCCCN(CC)Cc3ccccc3)c3ccccc3c2=O)cc1 | 5 | ? | · | · | · | ·
Cc1cccc(OC[C@H]2C[C@@H](NC(=O)C3CCCC3)[C@H](O)[C@@H]2O)n1 | · | 2%[176 µM] | · | · | · | ·
CC(=O)N=C1SC2CS(=O)(=O)CC2N1c1c(Cl)cccc1Cl (stereo not given) | -2 | -7% | 32µM* | -1% | -7 | 0
Cc1cccc(C(=O)NC(=S)NNC(=O)c2ccc(Cl)cc2)c1 | -3 | 28µM* | -4% | ? | -8 | 3
CSc1cccc(NC(=O)Nc2cccc(-c3ccc(N4CCOCC4)nn3)c2)c1 | · | 6% | · | · | · | ·
COc1ccc(OC)c(NC(=O)C(=O)c2cn(CC(=O)N3CCOCC3)c3ccccc23)c1 | 14 | -8% | · | · | · | ·
O=C(O)C/C(=C/c1ccc(OC(F)F)cc1)c1nc2ccccc2s1 | 1 | ? | · | · | · | ·
Cc1ccc(Cn2c(SCCN3CCCCC3)nc3c2c(=O)[nH]c(=O)n3C)cc1 | -10 | ? | 1% | -1% | -42 | -95*
N#Cc1nc(-c2ccc(F)cc2)oc1N1CCN(c2ccccc2)CC1 | 4 | 9% | · | · | · | ·
O=C(NCc1ccc2c(c1)OCO2)c1ccc2c(c1)C(=O)N(Cc1cccnc1)C2=O | -6 | 0% | 18µM* | ? | 1 | -7
CCOc1ncccc1Cn1cc(-c2cncnc2)nn1 | · | -25% | · | · | · | ·
CCN(CC)CCN1C(=O)c2ccccc2NC1c1cccc(F)c1 (stereo not given) | 7 | -12% | ? | 0% | 36 | -35
C=CCn1c(SCC(=O)Nc2ccc(-c3nc4ccc(C)cc4s3)cc2)nnc1-c1ccncc1 | 0 | -18% | 3.5µM* | 0% | -8 | 8
Cc1cc(Br)ccc1OCCOCCN1CCCC1 | -18 | -2% | -1% | 0% | 35 | -31
Cc1nn(C)c(C)c1CN(C)C(=O)CCCC(=O)O | 2 | 18µM* | -1% | ? | 0 | 5

Assay outcomes (PubChem BioAssay)
